Values joined by “and” are separate entries in the source; they are usually repeats but may differ in a detail not shown here. Equal entries are not always repeated. About 2,000 (36%) of roughly 5,500 compounds were called active. Roughly 18% stayed inconclusive and do not appear here. Cut-off read from the data, not from the text of the source: active = normalized growth mostly below about 0.91 (no sharp cut-off); inconclusive = no clear call, values can overlap the other calls; inactive = mostly above about 0.92. The list shows a part of the results.
Assay: chemical genetic growth profiling, strain panel (AID 1159580);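 note: tested at 20 µM; growth read once vehicle control cultures reached saturation at 30 °C; 1 = growth at the plate median or of vehicle wells; lower values mean less growth of the strain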
Settings: S. cerevisiae deletion strains, growth OD

Measured: normalized growth

CC(C)=CCc1c(O)cc2occ(-c3ccc4c(c3)OCO4)c(=O)c2c1O
0.984 (inactive) and 0.838 (active): locus YJL095W, strain BCK1, stronger effect = lower value
active: locus YAL026C, strain drs2, stronger effect = lower value 0.865 | locus YBL061C, strain skt5, stronger effect = lower value 0.864 | locus YBR009C, strain hhf1, stronger effect = lower value 0.819 | locus YBR023C, strain chs3, stronger effect = lower value 0.855 | locus YCL016C, strain dcc1, stronger effect = lower value 0.872 | locus YCL061C, strain MRC1, stronger effect = lower value 0.909 | locus YCL069W, strain vba3, stronger effect = lower value 0.888 | locus YDR297W, strain sur2, stronger effect = lower value 0.911 | locus YDR335W, strain msn5, stronger effect = lower value 0.917 | locus YDR392W, strain spt3, stronger effect = lower value 0.67 | locus YER015W, strain faa2, stronger effect = lower value 0.876 | locus YGL253W, strain hxk2, stronger effect = lower value 0.814 | locus YHR013C, strain ard1, stronger effect = lower value 1.17 [resistant] | locus YHR027C, strain rpn1, stronger effect = lower value 0.805 | locus YHR079C, strain IRE1, stronger effect = lower value 0.8 | locus YHR142W, strain chs7, stronger effect = lower value 0.74 | locus YJL166W, strain qcr8, stronger effect = lower value 0.862
1.01 (inactive) and 0.843 (active): locus YHR030C, strain SLT2, stronger effect = lower value
inactive: locus YAL013W, strain DEP1, stronger effect = lower value 1.01 | locus YAL021C, strain ccr4, stronger effect = lower value 1.05 | locus YAL030W, strain snc1, stronger effect = lower value 0.996 | locus YBR021W, strain FUR4, stronger effect = lower value 0.991 | locus YBR171W, strain sec66, stronger effect = lower value 0.981 | locus YBR229C, strain ROT2, stronger effect = lower value 1.02 | locus YBR231C, strain swc5, stronger effect = lower value 0.929 | locus YBR279W, strain paf1, stronger effect = lower value 0.993 | locus YCL011C, strain gbp2, stronger effect = lower value 0.909 | locus YCL029C, strain bik1, stronger effect = lower value 1.03 | locus YCR088W, strain abp1, stronger effect = lower value 0.998 | locus YDL005C, strain med2, stronger effect = lower value 0.993 | locus YDL035C, strain GPR1, stronger effect = lower value 1.01 | locus YDL040C, strain nat1, stronger effect = lower value 1 | locus YDL074C, strain BRE1, stronger effect = lower value 1.03 | locus YDL101C, strain DUN1, stronger effect = lower value 1.01 | locus YDL134C, strain PPH21, stronger effect = lower value 1.01 | locus YDL185W, strain tfp1, stronger effect = lower value 1.03 | locus YDL192W, strain arf1, stronger effect = lower value 1.03 | locus YDR001C, strain nth1, stronger effect = lower value 1.01 | locus YDR069C, strain doa4, stronger effect = lower value 0.957 | locus YDR101C, strain arx1, stronger effect = lower value 1.01 | locus YDR137W, strain rgp1, stronger effect = lower value 0.897 | locus YDR150W, strain NUM1, stronger effect = lower value 1 | locus YDR159W, strain sac3, stronger effect = lower value 0.888 | locus YDR162C, strain NBP2, stronger effect = lower value 1.01 | locus YDR195W, strain ref2 0.937 | locus YDR318W, strain mcm21, stronger effect = lower value 1.02 | locus YDR334W, strain swr1, stronger effect = lower value 0.967 | locus YDR388W, stronger effect = lower value 1.02 | locus YDR502C, strain sam2, stronger effect = lower value 1.01 | locus YEL003W, strain gim4, stronger effect = lower value 0.932 | locus YEL037C, strain rad23, stronger effect = lower value 0.994 | locus YEL061C, strain CIN8 (second series), stronger effect = lower value 0.997 | locus YEL061C, strain CIN8, stronger effect = lower value 1.01 | locus YER016W, strain bim1, stronger effect = lower value 0.997 | locus YER110C, stronger effect = lower value 1.05 | locus YER111C, strain swi4, stronger effect = lower value 1.02 | locus YER155C, strain BEM2 (second series), stronger effect = lower value 0.911 | locus YER155C, strain BEM2, stronger effect = lower value 1.01 | locus YER167W, strain BCK2, stronger effect = lower value 1.02 | locus YFR010W, strain ubp6, stronger effect = lower value 0.92 | locus YGL078C, strain dbp3, stronger effect = lower value 1.03 | locus YGL086W, strain mad1, stronger effect = lower value 1.05 | locus YGL167C, strain pmr1, stronger effect = lower value 1 | locus YGL173C, strain kem1, stronger effect = lower value 0.921 | locus YGL227W, strain vid30, stronger effect = lower value 0.972 | locus YGL240W, strain doc1, stronger effect = lower value 0.944 | locus YGL248W, strain PDE1, stronger effect = lower value 1.02 | locus YGR078C, strain PAC10, stronger effect = lower value 0.997 | locus YGR135W, strain pre9, stronger effect = lower value 0.993 | locus YGR229C, strain SMI1, stronger effect = lower value 0.983 | locus YGR252W, strain gcn5, stronger effect = lower value 1.03 | locus YHR079C, strain IRE1 (second series), stronger effect = lower value 1.03 | locus YHR094C, strain hxt1, stronger effect = lower value 1.03 | locus YHR129C, strain ARP1, stronger effect = lower value 1.01 | locus YHR200W, strain rpn10, stronger effect = lower value 1.02 | locus YIL066C, strain RNR3, stronger effect = lower value 1.01 | locus YIL073C, strain SPO22, stronger effect = lower value 1.05 | locus YIL125W, strain kgd1, stronger effect = lower value 1.03 | locus YIR030C, strain dcg1, stronger effect = lower value 1.02 | locus YJL092W, strain hpr5, stronger effect = lower value 0.962 | locus YJL095W, strain BCK1 (second series), stronger effect = lower value 0.946 | locus YJL115W, strain asf1, stronger effect = lower value 1.01 | locus YJL129C, strain trk1, stronger effect = lower value 0.923 | locus YJL134W, strain LCB3, stronger effect = lower value 1.01 | locus YJL154C, strain vps35, stronger effect = lower value 1 | locus YJL164C, strain tpk1, stronger effect = lower value 0.943 | locus YJL168C, strain set2, stronger effect = lower value 1.02 | locus YJL187C, strain SWE1 (second series), stronger effect = lower value 1.01 | locus YJL187C, strain SWE1, stronger effect = lower value 1 | locus YJR043C, strain POL32, stronger effect = lower value 0.994

Source: PubChem BioAssay AID1159580 (chemical genetic matrix, 2015)
